Here are results for 67 molecules from the antibiotic and cytotoxicity screens of Wong et al. (2023).

Molecules are shown by their SMILES. The campaign covered roughly 39,000 compounds. About 3,300 (8.5%) were called active. For the sample, actives were picked, then their nearest neighbours and some compounds at random.

The subject of the assay is HepG2. Nature of the assay: cytotoxicity call (relative viability < 0.9). The settings on record: 10 µM.
Regarding `CN(C)CC(=O)N[C@@H]1C=C[C@H](CC(=O)NCCN2CCCCC2)O[C@H]1CO`, the cytotoxicity call is “inactive”. Under `C[C@@H]1CN([C@H](C)CO)C(=O)Cc2cc(NC(=O)Cn3cnnn3)ccc2O[C@H]1CN(C)Cc1ccc2c(c1)OCO2` stands “inactive”; under `C[C@H]1CN([C@@H](C)CO)C(=O)c2cc(NC(=O)NC3CCCCC3)ccc2O[C@@H]1CN(C)Cc1ccc(C(F)(F)F)cc1`, “inactive”; under `COc1ccc(cc1)CN1C[C@]2(CCN(CC2)C(=O)Nc2cccc(c2)F)c2c([nH]c3cc(ccc23)OC)[C@@H]1CO`, “inactive”. With `COc1ccc(NC(=O)Nc2ccc3c(c2)C(=O)N([C@H](C)CO)C[C@H](C)[C@H](CN(C)Cc2ccc(C(F)(F)F)cc2)O3)cc1`, the cytotoxicity call was “inactive”. With `C[C@@H]1CN([C@H](C)CO)C(=O)c2c(c3ccccc3n2C)-c2ccccc2CO[C@H]1CN(C)Cc1cccc(F)c1`, the cytotoxicity call is “inactive”. For the molecule `COc1ccc([Si](C)(C)[C@@H]2[C@@H](CCn3cc([C@H](O)c4ccccc4)nn3)O[C@]3(C(=O)N(c4ccccc4)c4ccccc43)[C@H]2C)cc1`, the cytotoxicity call was “inactive”. Under `C[C@@H]1CN([C@@H](C)CO)C(=O)Cc2cc(NS(=O)(=O)c3cn(C)cn3)ccc2O[C@H]1CN(C)C(=O)NC1CCCCC1` stands “inactive”; under `C[C@@H]1CCCCO[C@H](CN(C)S(=O)(=O)c2cccs2)[C@H](C)CN([C@@H](C)CO)C(=O)c2cc(NS(=O)(=O)c3cn(C)cn3)ccc2O1`, “inactive”; under `C[C@@H]1CN([C@@H](C)CO)C(=O)Cc2cc(NC(=O)Nc3ccccc3)ccc2O[C@@H]1CN(C)Cc1ccc(Oc2ccccc2)cc1`, “active”. Consider `CCOC(=O)c1snc2c(=O)nc[nH]c12`, for which the cytotoxicity call is “inactive”. As for `CC(C)NC(=O)Nc1ccc2c(c1)C(=O)N([C@H](C)CO)C[C@@H](C)[C@@H](CN(C)S(=O)(=O)c1ccc(Cl)cc1)O2`, the entry is “inactive”; as for `C[C@@H]1CN([C@H](C)CO)C(=O)c2cc(NC(=O)C3CCCCC3)ccc2O[C@H]1CN(C)Cc1ccc(-c2ccccc2)cc1`, “inactive”; as for `C[N+](C)(C)CCCCNC(=O)[C@H]1C[C@H]2C(=O)N3CCC[C@H]3C(=O)N2[C@H]1c1cccc(OCCO)c1`, “active”. In the case of `COc1cc(CO)cc(I)c1O[C@H]1C=C(C(=O)NCCO)C[C@@H](NC[C@@H]2CCCO2)[C@@H]1O`, the cytotoxicity call was “inactive”. Regarding `Cc1ccc2c(Cl)cc(Cl)c(O)c2n1`, the cytotoxicity call was “inactive”. For `C[C@@H]1CCCCO[C@H](CN(C)Cc2ccc(C(F)(F)F)cc2)[C@H](C)CN([C@H](C)CO)C(=O)c2cc(NS(=O)(=O)c3ccc(Cl)cc3)ccc2O1`, the cytotoxicity call is “active”. Under `COc1cc(C(=O)OCCCN2CCN(CCCOC(=O)c3cc(OC)c(OC)c(OC)c3)CC2)cc(OC)c1OC` stands “inactive”; under `CC(C)N(C[C@H]1O[C@@H](n2cnc3c(N)ncnc32)[C@H](O)[C@@H]1O)[C@H]1C[C@@H](CCc2nc3ccc(C(C)(C)C)cc3[nH]2)C1`, “active”; under `COc1ccc(NC(=O)Nc2cccc3c2O[C@H](CN(C)C(=O)Nc2cccc4ccccc24)[C@H](C)CN([C@@H](C)CO)C3=O)cc1`, “inactive”.

As for `NC(=O)N1C(=O)[C@H]2[C@H](C1=O)[C@H]1C=C(c3ccc(CO)cc3)[C@@H]2[C@@H](C2CC2)N1Cc1cc2c(cc1Br)OCO2`, the cytotoxicity call was “inactive”. Under `C[C@H]1CN([C@@H](C)CO)C(=O)Cc2cc(NC(=O)NC3CCCCC3)ccc2O[C@@H]1CN(C)Cc1ccc(Cl)c(Cl)c1` stands “inactive”. As for `Cc1noc(C)c1NC(=O)N(C)C[C@H]1Oc2c(NS(=O)(=O)c3c(C)noc3C)cccc2C(=O)N([C@@H](C)CO)C[C@H]1C`, the entry is “inactive”; as for `COc1ccc(CN(C)C[C@H]2Oc3ccc(NC(=O)Cn4cnnn4)cc3CC(=O)N([C@H](C)CO)C[C@H]2C)cc1`, “inactive”. Under `COc1ccc(NC(=O)N(C)C[C@@H]2OCCCC[C@H](C)Oc3ccc(NS(=O)(=O)c4cccs4)cc3C(=O)N([C@@H](C)CO)C[C@@H]2C)cc1` stands “inactive”; under `C[C@H](CO)N1C[C@H](C)[C@@H](CN(C)S(C)(=O)=O)Oc2ccc(NC(=O)Cn3cnnn3)cc2C1=O`, “inactive”; under `Cc1noc(C)c1S(=O)(=O)Nc1cccc2c1O[C@@H](CN(C)Cc1ccncc1)[C@@H](C)CN([C@@H](C)CO)C2=O`, “inactive”.

As to `O=C(C[C@H]1CC[C@H](NS(=O)(=O)c2ccc(F)cc2)[C@@H](CO)O1)NCc1ccc(Cl)c(Cl)c1`, the cytotoxicity call was “inactive”. As for `Cc1ccc(S(=O)(=O)Nc2ccc3c(c2)C(=O)N([C@@H](C)CO)C[C@@H](C)[C@@H](CN(C)C(=O)NC(C)C)O3)cc1`, the entry is “inactive”; as for `COc1ccc(NC(=O)Nc2ccc3c(c2)C(=O)N([C@H](C)CO)C[C@H](C)[C@H](CN(C)S(=O)(=O)c2ccc(Cl)cc2)OCCCC[C@@H](C)O3)cc1`, “inactive”; as for `C=CCN(Cc1ccccc1)C(=O)[C@@H]1N(CCOCCO)C(=O)[C@@H]2[C@H](C(=O)O)[C@@H]3C=C[C@@]21O3`, “inactive”. As for `NC(=O)c1cc(Cl)ccn1`, the entry is “inactive”; as for `C[C@H](CO)N1C[C@H](C)[C@H](CN(C)Cc2ccc(-c3ccccc3)cc2)Oc2ccc(NS(=O)(=O)c3ccc(Cl)cc3)cc2C1=O`, “active”; as for `C[C@H](CO)N1C[C@H](C)[C@@H](CN(C)C(=O)Nc2ccccc2)Oc2c(NS(=O)(=O)c3cn(C)cn3)cccc2C1=O`, “inactive”. As for `C[C@H](CO)N1C[C@H](C)[C@@H](CN(C)Cc2ccc3c(c2)OCO3)Oc2ccc(NC(=O)Nc3ccc(C(F)(F)F)cc3)cc2CC1=O`, the entry is “active”; as for `Cc1noc(C)c1NC(=O)N(C)C[C@H]1Oc2ccc(NC(=O)Cn3cnnn3)cc2C(=O)N([C@H](C)CO)C[C@@H]1C`, “inactive”; as for `Cc1cc(=O)oc2c(O)c(O)ccc12`, “active”. Consider `C=CCN1C(=O)[C@@]2(O[C@@H](CCn3cc([C@H](O)c4ccccc4)nn3)[C@H]([Si](C)(C)c3ccc(OC)cc3)[C@H]2C)c2cc(N3C(=O)c4cccc5cccc3c45)ccc21`, for which the cytotoxicity call was “inactive”.

As for `CN[C@H]1[C@@H](O[C@H]2[C@@H](O[C@H]3[C@@H](O)[C@@H](O)[C@@H](NC(=N)N)[C@@H](O)[C@@H]3NC(=N)N)O[C@@H](C)[C@@]2(O)C=O)O[C@@H](CO)[C@@H](O)[C@@H]1O.CN[C@H]1[C@@H](O[C@H]2[C@@H](O[C@H]3[C@@H](O)[C@@H](O)[C@@H](NC(=N)N)[C@@H](O)[C@@H]3NC(=N)N)O[C@@H](C)[C@@]2(O)C=O)O[C@@H](CO)[C@@H](O)[C@@H]1O.O=S(=O)(O)O.O=S(=O)(O)O.O=S(=O)(O)O`, the cytotoxicity call was “inactive”. As for `COc1ccc(S(=O)(=O)N(C)C[C@H]2OCCCC[C@H](C)Oc3ccc(NC(=O)Nc4ccccc4)cc3C(=O)N([C@H](C)CO)C[C@@H]2C)cc1`, the entry is “inactive”; as for `Cc1csc2sc(C(=O)Oc3ccc(Cl)cc3)c(C)c12`, “inactive”.

With `COc1ccc(NC(=O)N(C)C[C@@H]2Oc3ccc(NS(=O)(=O)c4cn(C)cn4)cc3C(=O)N([C@H](C)CO)C[C@H]2C)cc1`, the cytotoxicity call was “inactive”. Regarding `C[C@@H]1CCCCO[C@H](CN(C)C(=O)C2CCCCC2)[C@H](C)CN([C@@H](C)CO)C(=O)c2cc(NC(=O)Nc3ccc(F)cc3)ccc2O1`, the cytotoxicity call is “inactive”. For `C[C@@H]1CN([C@H](C)CO)C(=O)c2ccccc2-c2ccccc2CO[C@H]1CN(C)C(=O)Nc1cccc(Cl)c1Cl`, the cytotoxicity call is “inactive”. As for `Cc1ccc(S(=O)(=O)N(C)C[C@H]2Oc3ccc(NS(=O)(=O)c4c(C)noc4C)cc3C(=O)N([C@H](C)CO)C[C@@H]2C)cc1`, the entry is “inactive”; as for `C[C@H](CO)N1C[C@H](C)[C@@H](CN(C)S(=O)(=O)c2ccc(F)cc2)Oc2c(NC(=O)c3cnccn3)cccc2C1=O`, “inactive”.

Take `CC(C)(C)[S@](=O)N1Cc2cc(C(=O)NCc3ccncc3)nc(-c3cccc(-c4ccc(C#N)cc4)c3)c2[C@@H]1CCO`: the cytotoxicity call is “inactive”.

On to `N#CCNC(=O)CN1C(=O)c2ccccc2C1=O`, for which the cytotoxicity call was “inactive”.

In the case of `C[C@@H]1CCCCO[C@H](CN(C)Cc2ccc(Cl)c(Cl)c2)[C@@H](C)CN([C@H](C)CO)C(=O)c2cc(NS(=O)(=O)c3ccc(Cl)cc3)ccc2O1`, the cytotoxicity call is “active”. In the case of `C(=N\c1nc2ccccc2[nH]1)/N(c1ccccc1)c1ccccc1`, the cytotoxicity call was “active”. Under `O=C(Nc1cccc2cccnc12)[C@@H]1[C@H](c2cccc(Br)c2)CC(=O)N1C(=O)OCc1ccccc1` stands “inactive”. Under `CCc1nnc(SCC(=O)OC)[nH]1` stands “inactive”; under `O=C(C[C@H]1C[C@@H]2c3cc(NC(=O)c4ccc5c(c4)OCO5)ccc3O[C@@H]2[C@H](CO)O1)NCC(F)(F)F`, “inactive”. As for `CC(C)C(=O)Nc1ccc([N+](=O)[O-])c(C(F)(F)F)c1`, the entry is “active”; as for `COc1ccc(S(=O)(=O)Nc2ccc3c(c2)C(=O)N([C@H](C)CO)C[C@@H](C)[C@@H](CN(C)C(=O)CCC(F)(F)F)OCCCC[C@H](C)O3)cc1`, “inactive”.

For `O=C(O)C=Cc1ccc(O)c(O)c1`, the cytotoxicity call was “inactive”.

As to `Cc1noc(C)c1S(=O)(=O)Nc1ccc2c(c1)CC(=O)N([C@@H](C)CO)C[C@H](C)[C@H](CN(C)C(=O)NC(C)C)O2`, the cytotoxicity call is “inactive”. As for `C[C@@H]1CCCCO[C@H](CN(C)CC2CC2)[C@H](C)CN([C@H](C)CO)C(=O)c2cc(NC(=O)Nc3ccc(C(F)(F)F)cc3)ccc2O1`, the cytotoxicity call was “active”. Under `C[C@@H]1CCCCO[C@@H](CN(C)S(=O)(=O)c2ccc(Cl)cc2)[C@H](C)CN([C@@H](C)CO)C(=O)c2cc(NC(=O)Cc3ccccc3)ccc2O1` stands “inactive”; under `COCC#Cc1ccc2c(c1)O[C@@H](CN(C)C(=O)C1CCOCC1)[C@@H](C)CN([C@H](C)CO)S2(=O)=O`, “inactive”.

Consider `CCOC(=O)[C@H](Cc1c[nH]c2ccccc12)NC(=O)Cn1cc(CN2C(=O)COC[C@H]2c2ccccc2)nn1`, for which the cytotoxicity call was “active”. On to `Cc1cccc(S(=O)(=O)N2C[C@H](O)COC[C@H]3O[C@H](CC(=O)NCCCN4CCOCC4)CC[C@@H]32)c1`, for which the cytotoxicity call was “inactive”.

Regarding `O=C1c2c(O)ccc(O)c2C(=O)c2c(NCCNCCO)ccc(NCCNCCO)c21`, the cytotoxicity call is “active”. On to `C[C@H]1CN([C@@H](C)CO)C(=O)CCCn2cc(nn2)CO[C@H]1CN(C)Cc1ccc2c(c1)OCCN2C`, for which the cytotoxicity call is “inactive”.

Consider `C[C@@H]1CN([C@H](C)CO)C(=O)c2cc(NC(=O)Cc3ccccc3)ccc2O[C@H]1CN(C)S(=O)(=O)c1cccs1`, for which the cytotoxicity call is “inactive”. For the molecule `CCN1CCN(C(=O)CN2C(=O)c3ccccc3S2(=O)=O)CC1`, the cytotoxicity call is “inactive”. Under `COc1ccc(S(=O)(=O)N(C)C[C@@H]2Oc3ccc(N(C)C)cc3C(=O)N([C@H](C)CO)C[C@@H]2C)cc1` stands “inactive”.
